In PubChem BioAssay (NCI):
Values joined by “and” are separate entries in the source; they are usually repeats but may differ in a detail not shown here. Equal entries are not always repeated. This is part of a sample that, as a whole, favours compounds with a hit. Of some 83,000 tested, about 20% had one in any assay.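 How to read the values: 0–100, growth inhibition (40 = 60% inhibited); 0, no net growth; -100 to 0, cell death (-40 = 40% of starting cells died; -100 = all dead).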 Active and inactive are the calls of the source. The calls were made as follows: active = growth percent below 10; inactive = the rest.

What was measured:
Assay in all cases: NCI-60 one-dose screen, 48 h (100 = growth as untreated, 0 = no growth, -100 = all killed)
RPMI-8226 leukemia = test system: RPMI-8226 leukemia
OVCAR-8 ovarian = test system: OVCAR-8 ovarian
OVCAR-5 ovarian = test system: OVCAR-5 ovarian
OVCAR-4 ovarian = test system: OVCAR-4 ovarian
SK-OV-3 ovarian = test system: SK-OV-3 ovarian
IGROV1 ovarian = test system: IGROV1 ovarian
OVCAR-3 ovarian = test system: OVCAR-3 ovarian
NCI/ADR-RES ovarian = test system: NCI/ADR-RES ovarian
SR leukemia = conditions: 10 µM unless noted
HS 578T breast = conditions: 10 µM

Q: How did the growth (RPMI-8226 leukemia; 10 µM) turn out when COC(=O)C1C(O)C(C)C(O)C(C)C=C(C)C2=C3C(=C(C)C(=O)c4c(O)c(c(C)c(OC(C)=O)c43)NC(=O)C(C)=C/C=C\C(C)C(O)C(C)C1O)OCO2 (centres undefined) was run?
A: 118% (inactive)

Q: What about the growth (OVCAR-8 ovarian; 10 µM) of the same molecule?
A: 114% (inactive)

Q: What about the growth (OVCAR-5 ovarian; 10 µM) of the same molecule?
A: 104% (inactive)

Q: And the growth (OVCAR-4 ovarian; 10 µM)?
A: 108% (inactive)

Q: And the growth (SK-OV-3 ovarian; 10 µM)?
A: 116% (inactive)

Q: And the growth (IGROV1 ovarian; 10 µM)?
A: 163% (inactive)

Q: And the growth (OVCAR-3 ovarian; 10 µM)?
A: 113% (inactive)

Q: And the growth (NCI/ADR-RES ovarian; 10 µM)?
A: 121% (inactive)

Q: What does the source list for CCCC1CCC(=C2C(=O)CCC2=O)O1 (centres undefined)?
A: growth (SR leukemia): 96.5% (inactive) and 78.2% (inactive); growth (RPMI-8226 leukemia; 10 µM): 119% (inactive) and 113% (inactive); growth (OVCAR-8 ovarian; 10 µM): 112% (inactive); growth (OVCAR-5 ovarian; 10 µM): 96.8% (inactive) and 97% (inactive); growth (OVCAR-4 ovarian; 10 µM): 98.2% (inactive); growth (SK-OV-3 ovarian; 10 µM): 104% (inactive) and 110% (inactive); growth (IGROV1 ovarian; 10 µM): 121% (inactive); growth (OVCAR-3 ovarian; 10 µM): 101% (inactive) and 94% (inactive); growth (HS 578T breast): 109% (inactive) and 97.8% (inactive); growth (NCI/ADR-RES ovarian; 10 µM): 108% (inactive) and 106% (inactive)

Q: Which results are given for OCC(O)C(O)C(O)C(/C=N/Nc1ccccc1)=N/Nc1ccccc1 (centres undefined)?
A: growth (RPMI-8226 leukemia; 10 µM): 92.2% (inactive); growth (OVCAR-8 ovarian; 10 µM): 92.6% (inactive); growth (OVCAR-5 ovarian; 10 µM): 82.3% (inactive); growth (OVCAR-4 ovarian; 10 µM): 93.1% (inactive); growth (SK-OV-3 ovarian; 10 µM): 99.5% (inactive); growth (IGROV1 ovarian; 10 µM): 83.4% (inactive); growth (OVCAR-3 ovarian; 10 µM): 90.4% (inactive); growth (NCI/ADR-RES ovarian; 10 µM): 79.8% (inactive)

Q: Which growth (RPMI-8226 leukemia; 10 µM) does the source give for N=S(c1ccccc1[N+](=O)[O-])c1ccccc1[N+](=O)[O-] here?
A: 72.8% (inactive)

Q: What about the growth (OVCAR-8 ovarian; 10 µM) of the same molecule?
A: 96.8% (inactive)

Q: What about the growth (OVCAR-5 ovarian; 10 µM) of the same molecule?
A: 69.6% (inactive)

Q: And the growth (OVCAR-4 ovarian; 10 µM)?
A: 38.4% (inactive)

Q: What about the growth (SK-OV-3 ovarian; 10 µM) of the same molecule?
A: 87.2% (inactive)

Q: And the growth (IGROV1 ovarian; 10 µM)?
A: 53.9% (inactive)

Q: And the growth (OVCAR-3 ovarian; 10 µM)?
A: -58.8% (active)

Q: And the growth (NCI/ADR-RES ovarian; 10 µM)?
A: 90.4% (inactive)

Q: With CCCCCCCCCCCC[N+](C)(C)Cc1ccccc1 as the molecule, how does the growth (SR leukemia) read?
A: 4.5% (active)

Q: And the growth (RPMI-8226 leukemia; 10 µM)?
A: -48.3% (active)

Q: And the growth (OVCAR-8 ovarian; 10 µM)?
A: 11.9% (inactive)

Q: And the growth (OVCAR-5 ovarian; 10 µM)?
A: 55.6% (inactive)

Q: What about the growth (OVCAR-4 ovarian; 10 µM) of the same molecule?
A: 3.85% (active)

Q: And the growth (SK-OV-3 ovarian; 10 µM)?
A: 34.9% (inactive)

Q: And the growth (IGROV1 ovarian; 10 µM)?
A: -49.2% (active)

Q: What about the growth (OVCAR-3 ovarian; 10 µM) of the same molecule?
A: -0.287% (active)

Q: And the growth (NCI/ADR-RES ovarian; 10 µM)?
A: 96.8% (inactive)

Q: For CCCCCCCCCCCCSC(=NC)NC, which growth (SR leukemia) is on record?
A: -4.45% (active) and -23.7% (active)

Q: What about the growth (RPMI-8226 leukemia; 10 µM) of the same molecule?
A: -6.03% (active) and 23.3% (inactive)

Q: What about the growth (OVCAR-8 ovarian; 10 µM) of the same molecule?
A: 62.1% (inactive) and 82% (inactive)

Q: What about the growth (OVCAR-5 ovarian; 10 µM) of the same molecule?
A: 57.5% (inactive) and 84.1% (inactive)

Q: What about the growth (OVCAR-4 ovarian; 10 µM) of the same molecule?
A: 31.3% (inactive) and 71.2% (inactive)

Q: What about the growth (SK-OV-3 ovarian; 10 µM) of the same molecule?
A: 51% (inactive) and 79.1% (inactive)

Q: What about the growth (IGROV1 ovarian; 10 µM) of the same molecule?
A: 20.3% (inactive) and 66.7% (inactive)

Q: What about the growth (OVCAR-3 ovarian; 10 µM) of the same molecule?
A: 36.8% (inactive) and 71.7% (inactive)

Q: What about the growth (NCI/ADR-RES ovarian; 10 µM) of the same molecule?
A: 47.4% (inactive) and 69.1% (inactive)

Q: Which results are given for Nc1c2ccccc2nc2ccccc12?
A: growth (RPMI-8226 leukemia; 10 µM): 43.6% (inactive) and -28.8% (active) and 43.7% (inactive); growth (OVCAR-8 ovarian; 10 µM): -30.4% (active) and 38.1% (inactive) and 29.2% (inactive); growth (OVCAR-5 ovarian; 10 µM): 78.4% (inactive) and 55.4% (inactive); growth (OVCAR-4 ovarian; 10 µM): 4.83% (active) and 33.8% (inactive) and 56.2% (inactive); growth (SK-OV-3 ovarian; 10 µM): 18.9% (inactive) and 40% (inactive) and 34.1% (inactive); growth (IGROV1 ovarian; 10 µM): 13.6% (inactive) and -40.3% (active) and 32.2% (inactive); growth (OVCAR-3 ovarian; 10 µM): 3.88% (active) and 52.9% (inactive); growth (NCI/ADR-RES ovarian; 10 µM): 7.27% (active) and 43.1% (inactive) and 37% (inactive)

Q: CS(=O)(=O)OC1CC(n2ccc(=O)[nH]c2=O)OC1COC(c1ccccc1)(c1ccccc1)c1ccccc1 (centres undefined) was tested. Which growth (RPMI-8226 leukemia; 10 µM) did it give?
A: 101% (inactive)

Q: And the growth (OVCAR-8 ovarian; 10 µM)?
A: 104% (inactive)

Q: And the growth (OVCAR-5 ovarian; 10 µM)?
A: 98% (inactive)

Q: What about the growth (OVCAR-4 ovarian; 10 µM) of the same molecule?
A: 106% (inactive)

Q: What about the growth (SK-OV-3 ovarian; 10 µM) of the same molecule?
A: 106% (inactive)

Q: What about the growth (IGROV1 ovarian; 10 µM) of the same molecule?
A: 92% (inactive)

Q: And the growth (OVCAR-3 ovarian; 10 µM)?
A: 100% (inactive)

Q: And the growth (HS 578T breast)?
A: 112% (inactive)

Q: What about the growth (NCI/ADR-RES ovarian; 10 µM) of the same molecule?
A: 113% (inactive)

Q: For CC(=O)Nc1cc(C)ccc1C, which growth (RPMI-8226 leukemia; 10 µM) is on record?
A: 117% (inactive)

Q: And the growth (OVCAR-8 ovarian; 10 µM)?
A: 104% (inactive)

Q: And the growth (OVCAR-5 ovarian; 10 µM)?
A: 102% (inactive)

Q: And the growth (OVCAR-4 ovarian; 10 µM)?
A: 104% (inactive)

Q: What about the growth (SK-OV-3 ovarian; 10 µM) of the same molecule?
A: 102% (inactive)

Q: What about the growth (IGROV1 ovarian; 10 µM) of the same molecule?
A: 108% (inactive)

Q: What about the growth (OVCAR-3 ovarian; 10 µM) of the same molecule?
A: 102% (inactive)

Q: What about the growth (HS 578T breast) of the same molecule?
A: 90.4% (inactive)

Q: And the growth (NCI/ADR-RES ovarian; 10 µM)?
A: 103% (inactive)

Q: What does the source list for O=c1ccn(C2CC(O)C(COC(c3ccccc3)(c3ccccc3)c3ccccc3)O2)c(=O)[nH]1 (centres undefined)?
A: growth (RPMI-8226 leukemia; 10 µM): 95.8% (inactive); growth (RPMI-8226 leukemia; 100 µM): 40.2% (inactive); growth (OVCAR-8 ovarian; 10 µM): 80.7% (inactive); growth (OVCAR-8 ovarian; 100 µM): 44.9% (inactive); growth (OVCAR-5 ovarian; 10 µM): 101% (inactive); growth (OVCAR-5 ovarian; 100 µM): 73.7% (inactive); growth (OVCAR-4 ovarian; 10 µM): 94.5% (inactive); growth (OVCAR-4 ovarian; 100 µM): 38.5% (inactive); growth (SK-OV-3 ovarian; 10 µM): 99.8% (inactive); growth (SK-OV-3 ovarian; 100 µM): 94.9% (inactive); growth (IGROV1 ovarian; 10 µM): 99.2% (inactive); growth (IGROV1 ovarian; 100 µM): 58.1% (inactive); growth (OVCAR-3 ovarian; 10 µM): 102% (inactive); growth (OVCAR-3 ovarian; 100 µM): 47.8% (inactive); growth (NCI/ADR-RES ovarian; 10 µM): 85% (inactive); growth (NCI/ADR-RES ovarian; 100 µM): 44.3% (inactive)
